This is an account of results in PubChem BioAssay (NCATS).

The structures appear in SMILES notation. Results filed as inconclusive are left out. Values without a mark were called inactive. Calls of active or inactive are those of the source. Calls follow the shape of the dose curve; as a rule, active = well fitted inhibition curve with a large enough effect; inconclusive = small, poorly fitted or top-dose-only effect; inactive = flat fitted curve, though single readings scatter.

A short description of test [1]: Drug repurposing screens with cells derived from glioblastoma tumor samples (AID 1345199). Also: nearly all actives have a fitted effect of over 40% in size. The conditions noted are these: GBM patient neurospheres viability, ATP luminescence, 48 h. In a few lines:
(§1)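 Primary testing used CD133+ neurospheres from four GBM patients, seven concentrations, 48 h exposure and ATP-based viability; confirmation added three slower-growing patient lines.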

Test [2] deals with astro (control astrocytes). The description is as above. Conditions: viability, ATP luminescence, 48 h; series mostly up to 45.9 µM. Put shortly:
as §1

Setting [3] is: at 45.9 µM (top of the series), tumour line B.
[4] abbreviates: at 45.9 µM (top of the series), tumour line D.
Where [5] appears, read: at 46.1 µM (top of the series), tumour line C.
The mark [6] stands for this setting: at 46 µM (top of the series), tumour line A.
% is scaled to controls: 0 for no effect and ±100 for the full control effect; potency is read from the fitted curve at half-maximal effect.

On to `CO/N=C(\C(=O)N[C@@H]1C(=O)N2C(C(=O)O)=C(CSc3nnnn3C)CS[C@H]12)c1csc(N)n1`, for which the activity, negative = cell killing in test [1] (setting [3]) is -10.5%; in test [1] (setting [4]) it was -9.07%; in test [1] (setting [5]), -27.1%. Moreover, the Potency in test [1] (tumour line A) is 11.2 µM (active). Also, in test [2], the Potency result is “inactive”.

As to `CN1C(=O)C[C@@H](C(=O)N[C@@H](Cc2cnc[nH]2)C(=O)N2CCC[C@H]2C(N)=O)NC1=O`, the activity, negative = cell killing in test [1] (setting [3]) is -7.31%; in test [1] (setting [4]), -5.42%; in test [1] (setting [6]), -26.4%; in test [1] (setting [5]) it was -16.9%. Besides, the Potency result in test [2] is “inactive”.

As for `O=C(O)CN(CC(=O)O)CC1=CC2C(=CC1=O)Oc1cc(O)c(CN(CC(=O)O)CC(=O)O)cc1C21OC(=O)c2ccccc21` (stereo not given), the activity, negative = cell killing in test [1] (setting [3]) is -10.9%; in test [1] (setting [4]), -10.1%; in test [1] (setting [6]), -21.2%; in test [1] (setting [5]) it was -24.7%. Also, the Potency entry in test [2] is “inactive”.

Regarding `O=C(O)c1cc(O)c2c(c1)[C@H]([C@H]1c3cc(C(=O)O)cc(O)c3C(=O)c3c(O[C@@H]4O[C@H](CO)[C@@H](O)[C@H](O)[C@H]4O)cccc31)c1cccc(O[C@@H]3O[C@H](CO)[C@@H](O)[C@H](O)[C@H]3O)c1C2=O`, the activity, negative = cell killing was -24.5% in test [1] (setting [3]), -3.04% in test [1] (setting [4]), -24% in test [1] (setting [6]) and -0.084% in test [1] (setting [5]). Moreover, in test [2], the Potency result was “inactive”.

For `O=C1CCC(=O)N1CO`, the activity, negative = cell killing in test [1] (setting [3]) is -0.626%; in test [1] (setting [4]), -0.644%; in test [1] (setting [6]) it was -17%; in test [1] (setting [5]), -0.827%. Besides, the Potency result in test [2] was “inactive”.

With `CS(=O)(=O)OCC(O)C(O)COS(C)(=O)=O` (stereo not given), the activity, negative = cell killing is -10.6% in test [1] (setting [3]), -10.3% in test [1] (setting [4]), -29.4% in test [1] (setting [6]) and -1.32% in test [1] (setting [5]). Further, in test [2], the Potency entry was “inactive”.

Regarding `COc1cc2c(cc1OC)[C@@H](c1ccccc1)CN(C)CC2`, the activity, negative = cell killing in test [1] (setting [3]) was -22%; in test [1] (setting [4]), -9.13%; in test [1] (setting [5]), -17.9%. Moreover, the Potency in test [1] (tumour line A) was 20 µM (active). Besides, the Potency entry in test [2] is “inactive”.

`CC(C)c1ncc([N+](=O)[O-])n1C`: the activity, negative = cell killing in test [1] (setting [3]) was -8.02%; in test [1] (setting [4]), -13.9%; in test [1] (setting [6]), -13.9%; in test [1] (setting [5]), -14.5%. Further, the Potency result in test [2] is “inactive”.

As to `Nc1nc(/C(=C/CC(=O)O)C(=O)N[C@@H]2C(=O)N3C(C(=O)O)=CCS[C@H]23)cs1`, the activity, negative = cell killing was -0.0909% in test [1] (setting [3]), -11.4% in test [1] (setting [4]), 12.2% in test [1] (setting [6]) and 20.6% in test [1] (setting [5]). Besides, the Potency result in test [2] was “inactive”.

As to `O=C(NCCNCC(O)COc1ccc(O)cc1)N1CCOCC1` (stereo not given), the activity, negative = cell killing in test [1] (setting [3]) was -5.84%; in test [1] (setting [4]), -3.52%; in test [1] (setting [6]), -55.7%; in test [1] (setting [5]), -0.52%. The Potency entry in test [2] is “inactive”.
